Source: PubChem BioAssay (Tox21)
Values joined by “and” are separate entries in the source; they are usually repeats but may differ in a detail not shown here. Equal entries are not always repeated. Values without a mark were called inactive. Results filed as inconclusive are left out. Where a call stands in place of a potency, no number is given. Active and inactive are the calls of the source. Unless noted, the call rests on the fitted dose curve; in most records, active means well fitted curve in the direction sought with a large enough effect in the repeat runs; inconclusive means weak or mixed curves; inactive means no such curve, though single readings can be large; an effect the other way counts as inactive or inconclusive.

Key:
[1] = qHTS assay for small molecules that induce genotoxicity in human embryonic kidney cells expressing luciferase-tagged ATAD5 (AID 651632); further: nearly all actives have a fitted effect of over 15% in size; further: potency means the concentration at half of the fitted maximal effect
Summary of the method: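 Test compounds were delivered by pin tool onto HEK293T reporter cells (2,000/well) expressing ATAD5 fused to luciferase. After 16 hr at 37C, 5% CO2, Amplite was added for 30 min at room temperature and luminescence was measured.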

[2] = qHTS assay for small molecule disruptors of the mitochondrial membrane potential (AID 720635); further: potency means the concentration at half of the fitted maximal effect
Summary of the method: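 HepG2 cells (2,000/well) attached overnight at 37C, then took compound for 1 hr at 37C, 5% CO2. Mito-MPS dye was added for 30 min; fluorescence was read at 490/535 nm (monomers) and 540/590 nm (aggregates).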

[3] = qHTS assay to test for compound auto fluorescence at 590 nm (red) in HepG2 cells (AID 720674)
Summary of the method: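 Rose Bengal sodium served as the red fluorophore standard. HepG2 monolayers (overnight attachment, MEM with 10% FBS) were exposed to test compounds for 1 hr at 37 C and read at Ex 540/Em 590 nm.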

[4] = qHTS assay to test for compound auto fluorescence at 535 nm (green) in HepG2 cells (AID 720675)
[5] = qHTS assay to test for compound auto fluorescence at 460 nm (blue) in HEK293 cells (AID 720678)
Summary of the method: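 HEK293 cells (2,000 per well, medium with 10% dialyzed FBS) attached for 4-5 hr at 37C, then received compound and stood overnight at 37C, 5% CO2. Blue fluorescence was read at Ex/Em 405/460 nm and expressed relative to triamterene.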

[6] = qHTS assay to test for compound auto fluorescence at 590 nm (red) in HEK293 cells (AID 720679)
Summary of the method: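 HEK293 cells (2,000/well, medium with 10% dialyzed FBS) attached for 4-5 hr at 37C, received 23 nL compound and were incubated overnight at 37C, 5% CO2. Red fluorescence was then read at 540/590nm Ex/Em, referenced to Rose Bengal sodium.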

[7] = qHTS assay for small molecule agonists of the p53 signaling pathway - cell viability (AID 651633; calls by dose curve; further: nearly all actives have a fitted effect of over 30% in size; further: potency means the concentration at half of the fitted maximal effect)
Summary of the method: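 p53RE-bla cells, seeded at 4,000 per well and rested 5 h at 37 C/5% CO2, received compounds in DMSO for 16 h at 37 C. CellTiter-Glo was then added, and luminescence was read after 30 min at room temperature to gauge cytotoxicity.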

[8] = qHTS assay for small molecules that induce genotoxicity in human embryonic kidney cells expressing luciferase-tagged ATAD5 - cell viability (AID 651634; calls by dose curve; further: nearly all actives have a fitted effect of over 25% in size; further: potency means the concentration at half of the fitted maximal effect)
Summary of the method: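 Quantitative high-throughput format. HEK293T cells expressing ATAD5 fused to luciferase were plated at 2,000 cells/well and treated 15.5 hr with compound versus DMSO. Viability was determined by fluorescent live-cell protease substrate, 30 min at 37C.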

[9] = qHTS assay for small molecule disruptors of the mitochondrial membrane potential - cell viability (AID 720634; calls by dose curve; further: nearly all actives have a fitted effect of over 20% in size; further: potency means the concentration at half of the fitted maximal effect)
Summary of the method: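 Same-well counter-screen: following the MMP dye addition, CellTiter-Glo was added to 1 hr compound-treated HepG2 cells and luminescence read after 30 min at room temperature.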

| SMILES | Potency [1] | Potency [2] | Potency [3] | Potency [4] | Potency [5] | Potency [6] | Potency [7] | Potency [8] | Potency [9] | fluorescence, relative to Rose Bengal [3] | fluorescence, % of fluorescein control [4] | fluorescence, % of triamterene [5] | fluorescence, % of fluorescent control [6] |
| --- | --- | --- | --- | --- | --- | --- | --- | --- | --- | --- | --- | --- | --- |
| NC(=O)c1nc(-c2cccc(-c3cc(F)ccc3OCC(F)(F)C(F)(F)F)c2)n[nH]1 | inactive | 9.69 µM (active) | inactive | inactive | inactive | inactive |  |  |  |  |  |  |  |
| NCCCC(O)(P(=O)(O)O)P(=O)(O)O |  | inactive | inactive | inactive | inactive | inactive | inactive | inactive | inactive |  |  |  |  |
| CC(C(O)c1ccccc1)N(C)CCOC(c1ccccc1)c1ccccc1 (centres undefined) | inactive |  | inactive | inactive | inactive | inactive |  | inactive | inactive |  |  |  |  |
| CC(C)(C)C1=CC(=O)C=C(C(C)(C)C)C1=O | inactive | 7.7 µM (active) | inactive | inactive | inactive | inactive |  | 30.6 µM (active) | 61.1 µM (active) |  |  |  |  |
| O=C(O)CCn1c2c(c3ccccc31)C[C@H](NS(=O)(=O)c1ccc(F)cc1)CC2 | inactive |  | inactive | inactive | inactive | inactive |  | inactive | inactive |  |  |  |  |
| CCCCCCOc1cc(C)c(O)c(C)c1C | inactive | 5.51 µM (active) | inactive | inactive | inactive | inactive |  |  | 27.6 µM (active) |  |  |  |  |
| N#CSCSc1nc2ccccc2s1 |  | 30.6 µM (active) | inactive | inactive | inactive | inactive | 21.7 µM (active) | inactive | inactive |  |  |  |  |
| COc1ccccc1OCCNCC(O)COc1cccc2[nH]c3ccccc3c12 (centres undefined) |  | 23.7 µM (active) | inactive | inactive | inactive | inactive | inactive | inactive | inactive |  |  |  |  |
| C[C@H]1O[C@@H](O[C@H]2[C@@H](O)C[C@H](O[C@H]3[C@@H](O)C[C@H](O[C@H]4CC[C@@]5(C)[C@H](CC[C@@H]6[C@@H]5C[C@@H](O)[C@]5(C)[C@@H](C7=CC(=O)OC7)CC[C@]65O)C4)O[C@@H]3C)O[C@@H]2C)C[C@H](O)[C@@H]1O |  | 298 nM (active) and 1.37 µM (active) and 604 nM (active) | inactive | inactive | inactive | inactive | 94.4 nM (active) and 13.7 nM (active) and 30.3 nM (active) | 168 nM (active) and 48.6 nM (active) and 42.8 nM (active) | inactive |  |  |  |  |
| Clc1ccccc1CN1CCc2sccc2C1 | inactive | 26.6 µM (active) | inactive | inactive |  | inactive |  | inactive | inactive |  |  |  |  |
| O=C1Nc2ccc(Cl)cc2[C@@](C#CC2CC2)(C(F)(F)F)O1 | inactive | 4.73 µM (active) | inactive | inactive | inactive | inactive |  |  | 29.8 µM (active) |  |  |  |  |
| Clc1ccc(C(Cn2ccnc2)OCc2c(Cl)cccc2Cl)c(Cl)c1 (centres undefined) | inactive | inactive |  |  |  |  |  | inactive | inactive | 0.526% [at 18.6 µM] | -0.003% [at 18.6 µM] | -0.277% [at 18.6 µM] | -0.295% [at 18.6 µM] |
| O=C(Oc1ccccc1)c1cccc(C(=O)Oc2ccccc2)c1 | 3.86 µM (active) |  | inactive | inactive | inactive | inactive |  | inactive |  |  |  |  |  |
| C=CC(=O)OCCC#N | inactive |  | inactive | inactive | inactive | inactive |  | inactive | inactive |  |  |  |  |
| CSc1c(Cl)c(Cl)c(Cl)c(Cl)c1Cl | inactive |  | inactive | inactive | inactive | inactive |  | inactive | inactive |  |  |  |  |
| COC(=O)C1=C(C)NC(C)=C(C(=O)OCCCN2CCC(c3ccccc3)(c3ccccc3)CC2)C1c1cccc([N+](=O)[O-])c1 (centres undefined) |  |  | inactive | inactive | inactive | inactive | 26.6 µM (active) | 23.7 µM (active) | inactive |  |  |  |  |
| O=C1c2c(O)ccc([N+](=O)[O-])c2C(=O)c2c([N+](=O)[O-])ccc(O)c21 |  | 0.054 µM (active) | inactive | inactive | inactive | inactive | 8.56 µM (active) | 9.6 µM (active) | 30.4 µM (active) |  |  |  |  |
